Experimental data as given in the supplement of paper PMC13392028.

System: PvIESI-1 RRM domain (Plasmodium vivax PVP01_0939900 aa 896-1203, GST fusion)
Assay: RBNS R-value (6-mer enrichment in protein-bound RNA vs input library) (ratio); higher = stronger binding preference; the methods of the paper give 50 / 100 / 500 nM protein instead
Method: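 RNA Bind-n-Seq: recombinant GST-tagged IESI-1 RRM domain was incubated at room temperature with a random 40-nt in vitro transcribed RNA library at 250, 500 or 1000 nM protein. Bound RNA was pulled down on glutathione beads and sequenced. R-value is the enrichment of each 6-mer in the bound RNA relative to the input library. Each 6-mer sits inside the random 40-mer context, not as an isolated oligo. Values are replicate 1 only.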

Sequence | RBNS R-value (protein concentration: 250 nM) | RBNS R-value (protein concentration: 500 nM) | RBNS R-value (protein concentration: 1000 nM)
UGAUGU | 4.24 | 4.51 | 4.13
UGAUAA | 2.82 | 3.29 | 3.43
CGAUGA | 2.37 | 2.7 | 2.6
UGAUAU | 2.45 | 2.79 | 2.9
ACCCGA | 1.44 | 1.74 | 1.74
UGAUUU | 4.88 | 5 | 4.69
GUGAUU | 2.96 | 3.22 | 3.1
GUUGAU | 2.7 | 2.98 | 2.73
GAUUUG | 2.81 | 2.87 | 2.62
UGAUGC | 3.72 | 4.04 | 3.95
GAUUUU | 2.5 | 2.64 | 2.47
GUGAUG | 3.26 | 3.57 | 3.34
AUUGAU | 3.54 | 3.72 | 3.67
GCCCGA | 1.45 | 1.67 | 1.67
